# NadD inh – inhibitors of Staphylococcus aureus NadD. 360,000 compounds, 0.78% hits. inhibition, % at 20 µM. purified NadD enzyme, colorimetric absorbance read-out. AID 602399; in the data active means inhibition above about 26%
# SMARCA2 act – increases SMARCA2 function in MMTV reporter cells. MG213 cells, MMTV-luciferase reporter, dexamethasone, overnight. activation, % at 9.1 µM. 370,000 compounds, 1% hits. AID 652017; in the data active means activation above about 7.8%;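 further: 0% = vehicle wells and 100% = reference activator wells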
# Vif imaging – inhibitors of HIV Vif; HEK293T cells, Vif self-association by quenched fluorescence, imaging, 24 h; inhibition, % at 7.49 µM; 340,000 compounds, 0.35% hits; in the data active means inhibition above about 50%, passing the limit was not always enough
# esBAF inh – inhibitors of esBAF chromatin remodeling in mouse ES cells | Bmi1-luciferase knock-in reporter, 24 h; 100% = twice the neutral-well signal | reporter increase, % at 12.5 µM | 350,000 compounds, 2% hits; in the data active means activation above about 40%;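 further: 0% = median of the plate's neutral control wells and 100% = double that signal; a rise in the Bmi1 reporter signal indicates esBAF inhibition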
# SKN-1 block – inhibitors of C. elegans SKN-1; C. elegans VP596 Pgst-4::GFP/RFP ratio, acrylamide-induced, 24 h; inhibition, % at 21.8 µM; 360,000 compounds, 0.49% hits; AID 624304;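 active means interference check ratio from 0.5 to 1.5 plus GFP to RFP signal ratio inhibition reaching or exceeding a fixed threshold, cut at about 30% in these data, passing the limit was not always enough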
# GRIN3A LBD mod – NR3A (human) ligand-binding domain modulation; AID 1259313; Tm shift relative to glycine control, % at 25 µM; 340,000 compounds, 2.5% hits; NR3A LBD differential scanning fluorimetry, Tm shift; 0% = protein alone, 100% = glycine-bound protein;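 active means melting temperature shift of at least 10% of the positive control shift, at one fixed dose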
# The depositor's hits bear a star; u = inconclusive; x = no result given. Shown are actives, neighbours in structure and some others; about 5.2% of the full set was active somewhere.
SMILES,NadD inh,SMARCA2 act,Vif imaging,esBAF inh,SKN-1 block,GRIN3A LBD mod
NC(=O)N/N=C/c1c(Sc2nnnn2-c2ccccc2)nc2ccccn2c1=O,0.5,-3.0,-1.4,21.5,7.7,28.7*
O=C(c1cc(COc2c(F)cccc2F)on1)N1CCC(c2ccccc2Cl)C1 (stereo not given),0.9,-1.8,9.9,45.0*,4.9,-2.2
COc1ccc(C2Nc3ccccc3C(=O)N2Cc2ccco2)cc1COc1ccc(F)cc1 (stereo not given),2.6,-4.9,-12.4,-16.1,42.6*,-4.9
C[C@@H]1CN([C@H](C)CO)C(=O)c2c(c3ccccc3n2C)-c2ccccc2CO[C@@H]1CN(C)Cc1ccc(C(=O)O)cc1,x,x,x,3.0,x,x
CN(C)C(/C=C/Nc1ccc([N+](=O)[O-])cc1)=C(C#N)C#N,-2.8,2.2,4.0,x,-6.2,17.9*
CCN(CC)CCOC(=O)c1ccc(N/C=C(/C#N)c2nc(-c3cc4ccccc4oc3=O)cs2)cc1,25.0,-3.0,57.6*,-7.5,18.4,2.7
COc1ccc(S(=O)(=O)N[C@@H](C)C(=O)OCC(=O)Nc2cc3oc4ccccc4c3cc2OC)cc1,-4.0,4.0,-5.8,x,18.1,24.5*
CCc1ccc(/C=N/NC(=O)c2cc(-c3cccc([N+](=O)[O-])c3)n[nH]2)cc1,15.1,-2.2,18.4,x,-0.5,9.7
CCOC(=O)C1=C(COC(=O)c2ccc(Cl)cc2[N+](=O)[O-])NC(=O)NC1C (stereo not given),-6.0,2.7,19.7,x,34.3*,-0.1
CCOC(=O)C1(Cc2ccccc2)CCCN(C2CCN(C(C)=O)CC2)C1 (stereo not given),-3.9,0.8,34.0,-1.3,8.9,-1.9
CCS(=O)(=O)Nc1ccc2c(c1)C(=O)N(C)[C@H]1CC[C@@H](CC(=O)N[C@@H]3CCN(Cc4ccccc4)C3)O[C@@H]1CO2,x,x,x,2.9,x,x
Cc1noc(C)c1S(=O)(=O)Nc1ccc2c(c1)C(=O)N([C@H](C)CO)C[C@H](C)[C@@H](CN(C)C(=O)CCC(F)(F)F)OCCCC[C@@H](C)O2,x,x,x,2.1,x,x
O=C1C=C(c2ccc(-c3ccccc3)cc2)C[C@@H](c2ccc(F)cc2)C1,-0.1,-0.3,-2.0,-0.5,16.2,-2.7
CCc1sc(C(=O)Nc2ncccc2C)cc1C,0.8,-2.0,21.1,54.2*,-2.5,-0.2
CC(/C=N/NC(=O)c1cc(-c2cccs2)[nH]n1)=C\c1ccccc1,6.4,-1.9,-1.9,x,15.8,10.6*
Cc1ccc(S(=O)(=O)N(C)C[C@@H]2OCc3cn(nn3)CCCC(=O)N([C@@H](C)CO)C[C@@H]2C)cc1,x,x,x,-7.3,x,x
CCOC(=O)C1(Cc2ccccc2)NC(c2ccccc2F)C2C(=O)N(CC)C(=O)C21 (stereo not given),-4.4,-1.1,-2.3,-1.2,-21.0,0.2
O=C(/C=C/c1ccc(O)c(O)c1)c1ccc(S(=O)(=O)N2CCCCCC2)cc1,21.2,-1.2,3.7,x,13.7,22.5*
O=c1[nH]c(C2CCN(S(=O)(=O)c3ccccc3F)CC2)nc2c1nnn2Cc1ccc2c(c1)OCCO2,22.6,-0.8,-4.0,-2.2,13.6,-8.2
CO[C@H]1CN(C)C(=O)c2ccc(NC(=O)Nc3ccccc3)cc2OC[C@H](C)N(CC2CC2)C[C@H]1C,x,x,x,-3.1,x,x
C[C@H]1CN([C@@H](C)CO)C(=O)c2cc(NC(=O)CCN3CCOCC3)ccc2O[C@@H]1CN(C)Cc1ccc(C(F)(F)F)cc1,x,x,x,-1.0,x,x
Cc1ccc(-c2nnc(SCC(C)C)n2C)cc1,2.6,0.5,-9.1,54.5*,-14.3,-6.1
O=C(N/N=C/c1cccc([N+](=O)[O-])c1)c1c[nH]c2ccccc12,1.7,2.3,2.4,x,-2.5,27.2*
CC1(C(=O)NNC(=O)c2ccc(=O)oc2)CC1Br (stereo not given),15.0,0.7,-0.1,x,10.9,0.5
CCS(=O)(=O)N1Cc2ccccc2CC1C(=O)Nc1nccs1 (stereo not given),0.1,-0.5,-23.0,43.7*,15.4,-2.5
SMILES,NadD inh,SMARCA2 act,Vif imaging,esBAF inh,SKN-1 block,GRIN3A LBD mod
O=C1c2ccccc2/C(=C\c2ccc3[nH]ccc3c2)N1c1ccccc1,21.6,4.0,1.8,45.3*,10.7,-0.8
O=C(CN(c1ccc(Cl)c(C(F)(F)F)c1)S(=O)(=O)c1ccccc1)N1CCOCC1,-0.6,1.7,-7.0,-2.5,26.6,14.0*
O=C(Nc1cccc(Br)c1)c1ccc2nc(N3C(=O)CCC3=O)sc2c1,-7.2,-1.8,-14.5,14.7,13.1,13.8*
C[C@@H]1CN([C@@H](C)CO)C(=O)c2cccc(NS(C)(=O)=O)c2O[C@@H]1CN(C)S(C)(=O)=O,x,x,x,-0.5,x,x
Cc1ccccc1/C=C1\CCCc2ccccc2C1=O,1.4,4.3,-4.1,82.0*,13.7,2.2
C[C@@H]1CN([C@@H](C)CO)C(=O)c2cc(NS(C)(=O)=O)ccc2O[C@@H](C)CCCCO[C@@H]1CN(C)S(=O)(=O)c1cccs1,x,x,x,2.3,x,x
Cc1cc(NS(=O)(=O)c2ccc(NC(=S)NC(=O)c3cccc(S(=O)(=O)N(C)C)c3)cc2)no1,2.6,-1.2,-6.1,-2.3,15.9,1.4
CC(=O)NC(=S)Nc1ccc(NC(=O)c2cccs2)cc1,-6.4,2.8,-3.2,x,7.0,-27.2
Cn1ccc2c(-c3ccc(C(C)(C)C)cc3)cc3c(c21)C1CCC3C1 (stereo not given),-1.5,-3.4,x,1.6,6.9,x
O=C1CN(c2ccccc2)C(=O)N1,0.6,-3.8,-4.8,x,15.0,0.5
Cn1c(CCNC(=O)c2ccco2)nc2cc(NC(=O)c3ccccc3)ccc21,2.5,0.9,-0.2,45.5*,4.7,-3.4
CCCCN1CC(COCc2ccccc2)Oc2cccc(F)c2S1(=O)=O (stereo not given),-1.7,-3.0,8.5,-3.5,12.3,14.0*
O=C1NC2(CCCCC2)C(=O)N1/N=C/c1ccccc1Br,-0.3,1.9,23.4,49.2*,14.1,3.5
COc1cccc(NC(=O)N2C[C@@H](O)COC[C@@H]3O[C@@H](CC(=O)NC4Cc5ccccc5C4)CC[C@H]32)c1,x,x,x,-1.1,x,x
CCCOc1ccc(C(=O)N/N=C/c2c[nH]c3ccc(Br)cc23)cc1,5.9,-1.6,u,-5.6,2.8,37.4*
Cc1cccc2c3nc4ccccc4nc3n(C)c12,-4.3,3.2,1.1,41.4*,8.7,-2.0
Cc1noc(C)c1S(=O)(=O)Nc1ccc2c(c1)C(=O)N([C@H](C)CO)C[C@@H](C)[C@@H](CN(C)CC1CCCCC1)O2,x,x,x,4.4,x,x
Cc1ccc(C(C)C)c(OCc2ccc(C(=O)N/N=C/c3cccc(O)c3O)cc2)c1,19.2,-5.1,4.3,x,-7.6,23.9*
COc1ccc(C(=O)Nc2ccccc2C(=O)Nc2ccccc2)cc1,-3.0,-0.1,x,46.0*,6.2,x
CC1(C)Oc2ccc(C(=O)N/N=C/c3ccc(O)cc3)cc2NC1=O,-0.2,2.8,108.8*,-3.3,-3.9,-5.1
Cn1ncc2c(Nc3ccc4ccccc4c3)ncnc21,-5.4,7.6,-1.9,53.3*,13.7,-4.0
COc1ccc2c(c1OC)C(=O)N1c3ccccc3C(=O)N(c3ccccc3F)C21 (stereo not given),-2.7,0.3,-0.7,-10.1,-2.1,2.2
CN1CCN(C(=S)NC(=O)/C=C/c2ccccc2Cl)CC1,-0.2,0.8,3.9,x,-2.1,-3.5

# Bioassay records deposited in PubChem by several laboratories.
